# Results taken from PubChem BioAssay AID1063 (University of Pittsburgh Molecular Library Screening Center, 2008).
# Out of some 200,000 compounds screened, about 18,000 (9%) were called active. The sample holds actives, similar compounds and a random draw of the others, so the mix is not that of the screen. A number with no mark means an inactive call. Rule as the data show it: active = inhibition above about 50%; inactive = the rest.
# Assay: antileishmanial activity against promastigotes – primary screen (AID 1063);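 also: promastigotes grown with compound for 44 hours at 28 °C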
# Details: Leishmania major promastigotes, resazurin fluorescence viability; at 10 µM; stronger effect = higher value
row,SMILES,inhibition
1,COC(=O)c1ccc(NC(=S)NN2CCOCC2)cc1,-9.83%
2,O=C(Nc1cccc(-c2nc3ncccc3o2)c1)c1ccco1,100% (active)
3,C/C(=C\c1ccco1)CN1CCC(N2CCC(C(=O)N3CCOCC3)CC2)CC1,77.8% (active)
4,COc1ccc([N+](=O)[O-])cc1NC(=O)CCc1ccccc1,-3.05%
5,O=C(Nc1ccc(S(=O)(=O)N2CCCCC2)cc1)c1cnccn1,-3.44%
6,CCOC(=O)c1cnc2[nH]c3ccccc3n2c1=O,7.85%
7,Cn1cccc1C(C#N)c1ccccc1C#N (stereo unspecified),4.16%
8,O=C(C1CCN(S(=O)(=O)c2cnc[nH]2)CC1)N1CCN(Cc2ccc3c(c2)OCO3)CC1,-5.72%
9,Cc1[nH]c(=O)c(C(=O)/C=C/c2ccccc2)c2c1CCCC2,98.8% (active)
10,Cc1ccc(Cl)cc1-c1ccc(/C=N/n2cnnc2)o1,64.2% (active)
11,CC(=O)Nc1cccc(/C(C)=N/NC(=O)c2c(-c3ccccc3Cl)noc2C)c1,3.3%
12,Cc1ccc2[nH]c(=O)c(CN3CCCCC3)c(-c3ccccc3)c2c1,6.53%
13,Cc1cc(=O)oc2c1c(C)nn2-c1ccc(Cl)cc1,-5.67%
14,O=C(O)c1ccc(NC(=O)c2cccs2)cc1,-4.2%
15,S=C(NCc1cccnc1)Nc1ccc(Cl)cc1Cl,10.6%
16,COc1ccc(CCN(C(=O)COc2ccccc2)c2nc(-c3ccccc3)cs2)cc1OC,52.1% (active)
17,CC1=CC2=NC(=O)CC(C)(C(=O)N(CC(=O)NC(C)(C)C)Cc3ccccc3)N2C=C1 (stereo unspecified),-6.31%
18,CCCS(=O)(=O)N1CCC(CCOc2ccccc2)(C(=O)OCC)CC1,-1.49%
19,CN(c1ccccc1)S(=O)(=O)c1cccc(NC(=O)Cc2c(F)cccc2Cl)c1,98.4% (active)
20,O=C1OC(/C=C/c2ccccc2)=NC/1=C/c1ccco1,-4.68%
21,CCOC(=O)C1=C(C)NC(C)=C(C(=O)OCC)C1c1ccccn1,8.25%
22,Cc1cccc(-n2c(=O)c3c(C)c(C)sc3n(CC(N)=O)c2=O)c1,4.25%
23,CCC(=O)/C(=C(/O)c1ccccc1)c1nc2ccccc2[nH]1,-5.9%
24,Cc1nc(N2CCCCC2)sc1C=O,6.31%

row,SMILES,inhibition
1,Cc1ccc(Nc2nc(CSc3nnc(-c4ccncc4)n3-c3ccccc3C)cs2)cc1,28.5%
2,Cc1ccc(NC(=S)NCc2ccccc2Cl)c(C)c1,22.1%
3,Cc1ccc(NC(=O)OCc2cncs2)cc1,-5.83%
4,Oc1c(CN2CCN(c3ccc(F)cc3)CC2)cc(Cl)c2cccnc12,100% (active)
5,O=C(Nc1cccc(F)c1)N1C2CCC1CC(O)(c1cccnc1)C2 (stereo unspecified),4.96%
6,CCOC(=O)c1cc(C#N)c(N2CCCCC2)nc1-c1ccccc1,53.9% (active)
7,O=C(NCC1CCCCC1)c1cc(S(=O)(=O)N2CCCCC2)ccc1N1CCOCC1,7.99%
8,CCCc1[nH]nc2c1C(c1ccc(Br)s1)C(C#N)=C(N)O2 (stereo unspecified),100% (active)
9,CS(=O)(=O)N(Cc1ccc(Cl)cc1)c1ccc(C(=O)NCCSCc2ccco2)cc1,53.3% (active)
10,CN(C)NC(=O)C(NC(=O)c1ccc(N)cc1)C12CC3CC(CC(C3)C1)C2 (stereo unspecified),3.34%
11,COc1cccc(OC)c1C(=O)NC(=S)NCc1ccco1,0.66%
12,CCOC(=O)c1c(CN(C)C)n(-c2ccccc2)c2cc(Br)c(O)cc12,15.6%
13,CSc1ccc(/C=N\NC(=O)COc2ccc(Cl)cc2Br)cc1,-9.17%
14,CCOC(=O)C1(Cc2cccc(OC)c2)CCN(Cc2csc(C(C)=O)c2)CC1,92.9% (active)
15,CC(=O)Oc1ccccc1C1=NN(C(C)=O)C(c2ccccc2)C1 (stereo unspecified),-5.99%
16,Cc1cccc(OCCCC(=O)Nc2ccc(S(=O)(=O)N3CCCC3)cc2)c1,44.8%
17,C/C(=N\NC(=S)NC(C)C)c1ccc(C(C)(C)C)cc1,15%
18,Cc1ccc(Nc2nc(CSc3nnnn3-c3ccccc3)cc(=O)[nH]2)cc1,97.7% (active)
19,O=C(c1ccc(Cl)c(Cl)c1)N1CCCC1,-4.87%
20,CN(C)C(CNC(=O)c1cccc(C#N)c1)c1ccco1 (stereo unspecified),3.86%
21,Cc1ccnc(NS(=O)(=O)c2ccc(NC(=O)c3ccc(S(=O)(=O)N(C)C)cc3)cc2)n1,-6.03%
22,CCOC(=O)CSc1nc2c(c(=O)n(C)c(=O)n2C)n1Cc1ccccc1F,-9.26%
23,O=C(CCc1n[nH]c(=O)[nH]c1=O)N/N=C/c1ccc(Br)o1,0.7%
24,Cc1noc(/C=C/N(C)C)c1S(=O)(=O)N1CCCC(C(=O)NCc2ccco2)C1 (stereo unspecified),-6.58%

row,SMILES,inhibition
1,CCOc1ccc(C2c3[nH]c4ccccc4c3CCN2Cc2cn(CC)nc2C)cc1 (stereo unspecified),64.3% (active)
2,COc1cc(OC)cc(-c2nc(=S)n3ccsc3n2)c1,-3.3%
3,N#Cc1nc(COc2ccc(-c3ccccc3)cc2)oc1NCc1cccnc1,7.49%
4,Cc1ccc2[nH]c3c(c2c1)CN(C(=O)CN1CCN(c2ccccc2)CC1)CC3,69.5% (active)
5,Cc1ccc(S(=O)(=O)NCCC(c2ccccc2)c2ccccc2)cc1C(=O)O,-13.6%
6,Cc1ccnc2nc(C(=O)Nc3nnc(-c4ccccc4)o3)nn12,-14.4%
7,Cc1cc(C(=O)COC(=O)C2CC2)c(C)n1-c1ccc(F)cc1,-2.35%
8,Cc1ccccc1OCC(=O)Nc1ccc(N2CCN(C(=O)C(C)C)CC2)c(Cl)c1,40.7%
9,COc1cccc(NCCC(=O)c2cccc([N+](=O)[O-])c2)c1,85% (active)
10,O=C(/C=C/c1ccc(F)cc1)NCCNC(=O)/C=C/c1ccc(F)cc1,-1.31%
11,CC1CCCCN1S(=O)(=O)c1ccc(S(=O)(=O)N(CC(=O)Nc2ccccc2)Cc2cccs2)cc1 (stereo unspecified),-0.93%
12,CC(=O)C1(C)N(O)C(C)(C)C(c2cccs2)=[N+]1[O-] (stereo unspecified),-4.97%
13,COc1ccc(-c2nn(-c3ccccc3)cc2C(=O)Nc2nccs2)cc1OC,21.8%
14,N#Cc1ccc(C(=O)Nc2cccc3cccnc23)c(F)c1,-0.23%
15,CCN(CC)S(=O)(=O)c1cc([N+](=O)[O-])ccc1N=Nc1c(O)n(C)c2ccccc12,65.5% (active)
16,Nc1c(NCCc2ccccc2)c2ccccc2oc1=O,-2.7%
17,O=S(=O)(c1ccc(F)cc1)N1CCN(Cc2ccccc2C(F)(F)F)CC1,51.1% (active)
18,COc1cc(NC(=S)N2CCCC(C)C2)c(OC)cc1Cl (stereo unspecified),6.09%
19,Cc1ccc(S(=O)(=O)N2CCN(S(=O)(=O)N3CCOCC3)CC2)cc1,-6.92%
20,O=C1CCC/C(=N\NC(=O)NC2CCCCC2)C1,-1.59%
21,C=CCC(C(=O)c1ccccc1)[N+](C)(C)CC=C (stereo unspecified),-3.06%
22,CCOc1cc(C2C(C(=O)OC(C)C)=C(C)NC3=C2C(=O)CCC3)cc([N+](=O)[O-])c1O (stereo unspecified),8.32%
23,O=[N+]([O-])c1cccc(C2=NCCS2)c1,-6.13%
24,CN1CC(c2ccccc2)C2(COc3ccccc3C2=O)C12C(=O)Nc1ccccc12 (stereo unspecified),62.6% (active)

row,SMILES,inhibition
1,Cc1c(CN2CCCC(C(=O)c3cccc(Cl)c3)C2)c(=O)n(-c2ccccc2)n1C (stereo unspecified),16.8%
2,CCN1C(=O)/C(=C\N2CCN(c3ccccc3)CC2)SC1=S,0.18%
3,CNC(=O)c1[nH]cnc1C(=O)N[C@@H](CC(C)C)C(=O)OC(C)(C)C,-2.24%
4,COc1ccc(C(=O)Nc2ccc(N3CCC(C)CC3)cc2)cc1Br,-6.43%
5,Cc1ccc(-n2c(C)cc(/C=C(\C#N)C(=O)NCC3CCCO3)c2C)cc1 (stereo unspecified),-2.28%
6,CN(Cc1nc2ccc(F)cc2[nH]1)Cc1nc(CC2CC2)no1,-4.94%
7,Cc1ccccc1CC1(CO)CCCN(Cc2ccc3c(c2)OCCO3)C1 (stereo unspecified),70.2% (active)
8,N#C/C=C\Oc1ccc(Cl)cc1N,67.9% (active)
9,CC1CCCCC1NC(=O)CN1CCC(O)(c2ccc3c(c2)OCO3)CC1 (stereo unspecified),30.1%
10,O=C(O/N=C(/c1ccccc1)c1ccncc1)c1ccccc1[N+](=O)[O-],-5.52%
11,COc1ccc(CC(=O)N[C@@H](CCSC)c2nc3ccccc3[nH]2)cc1,-4.82%
12,O=C(N/C(=C\c1ccc(F)cc1)C(=O)N1CCCCCC1)c1ccccc1,-5.92%
13,Cc1nc2ccccc2c2oc(C(=O)NCC3CCCO3)cc12 (stereo unspecified),11.4%
14,COc1ccc(-c2cc3nc(C)c(CCC(=O)NC(C)CCc4ccco4)c(C)n3n2)c(OC)c1 (stereo unspecified),100% (active)
15,FC(F)(F)c1cccc(N/N=C/c2ccccc2)c1,-13.1%
16,Cc1cccc(C(=O)N2CCC(c3nc4ccccc4s3)CC2)c1,-2.51%
17,CC(=O)c1ccc(NC(=S)N(Cc2ccccc2)C(C)C2CC2)cc1 (stereo unspecified),11.1%
18,Cc1nn(-c2ccccc2)c(C)c1/C=N/NC(=O)CSc1nc2ccccc2c(=O)n1-c1ccccc1,14.7%
19,c1ccc2[nH]c(NCCN3CCOCC3)nc2c1,0.2%
20,N#C/C=C(/c1ccc(F)cc1)N1CCOCC1,1.16%
21,O=C(O)CCCCOn1ccnc1,-5.36%
22,COc1ccc(NC(=O)c2sc(N)nc2-c2ccccc2)cc1,2.6%
23,Cc1cc([N+](=O)[O-])ccc1NC(=O)c1ccc(NC(=O)C(C)C)cc1,-5.33%
24,CCOC(=O)Cc1csc(NC(=O)Nc2ccccc2)n1,0.22%
